Results from PubChem BioAssay (NCATS).
Records with an inconclusive call do not appear. Entries that show only a call come without a potency. Activity calls are given as the source filed them. Calls come from the whole dose curve; as a rule, active = well fitted inhibition curve with a large enough effect; inconclusive = small, poorly fitted or top-dose-only effect; inactive = flat fitted curve, though single readings scatter.

Assay: qHTS for differential inhibitors of proliferation of Plasmodium falciparum line Dd2 (AID 1882); note: nearly all actives have a fitted effect of over 65% in size
Conditions: Potency: Plasmodium falciparum Dd2 proliferation inhibition; series mostly up to 28.7 µM
From the text: NIH Molecular Libraries Probe Production Network [MLPCN]
NIH National Institute of Allergy and Infectious Diseases [NIAID]
NIH Chemical Genomics Center [NCGC]
Assay Provider: Xinzhuan Su, NIAID
Plasmodium falciparum is a virulent malarial parasite that kills 1-2 million people worldwide each year. Transmitted by mosquitoes, the sporozoite form of the parasite enters the blood stream to infect hepatocytes, where they become merozoites that infect red blood cells (erythrocytes). Within erythrocytes, merozoites begin a […] cycle of growth and division, after which the parasite is released to infect new red blood cells. Gametocytes, which form within erythrocytes as well, circulate in the bloodstream and are ingested by the mosquito, thereby completing the life cycle. To profile malarial isolates for differential chemical responses and to identify inhibitors of malarial growth, an assay that measures P. falciparum growth and replication within erythrocytes was employed. This assay uses a DNA binding fluorescent dye (SYBR Green) to detect parasite DNA following cell lysis. Because mature erythrocytes lack DNA, only Plasmodium-derived DNA is detected. The P. falciparum line Dd2, derived from a malarial isolate from […], was used.
NCGC Assay Protocol Summary:
The SYBR Green viability assay was adapted from a method described previously (Plouffe et al., 2008). For screening 3 ul culture medium was dispensed into 1536 well black clear bottom plates (Aurora Biotechnologies) using a Multidrop Combi (Thermo Fisher Scientific Inc.), 23 nL compounds in DMSO were added by a pin tool (Kalypsys), and 5 ul of erythrocytes infected with P. falciparum line Dd2 (0.3% parasitemia, 2.5% hematocrit final concentration) were added. The plates were incubated at 37 C in a humidified incubator in 5% CO2 for 72 h, and 2 ul lysis buffer (20 mM Tris HCl, 10 mM EDTA, […]% saponin, 1.6% triton X, 10X SYBR Green I supplied as 10,000X […] by Invitrogen) was added to each well. The plates were mixed for 25 sec with gentle shaking and incubated overnight at room temperature in the dark. The following morning, fluorescence intensity at 485(14) nm excitation and 535(25) nm emission wavelengths was measured on an EnVision (Perkin Elmer) plate reader. Plate reads were normalized relative to the control inhibitor (0.29 uM artemisinin) and vehicle (DMSO) wells present on each plate and then corrected by an algorithm using vehicle-only control plates at the beginning and end of the compound plate stack.
Plouffe D, Brinker A, McNamara C, Henson K, Kato N, Kuhen K, Nagle A, Adrian F, Matzen JT, Anderson P, Nam TG, Gray NS, Chatterjee A, Janes J, Yan SF, Trager R, Caldwell JS, Schultz PG, Zhou Y, Winzeler EA. […] Proc Natl Acad Sci U S A. 2008, 105(26), pp 9059-64.
Potency is the fitted concentration of half-maximal effect.

Row | Structure (SMILES) | Potency
1 | CCSC(=N)N | inactive
2 | COc1cc2c(CCNC(C)=O)c[nH]c2cc1O | inactive
3 | CN[C@H](CC(=O)O)C(=O)O | inactive
4 | NC(N)=NC(N)=Nc1cccc(Cl)c1 | inactive
5 | COc1ccccc1N1CCN(CCCCN2C(=O)c3ccccc3C2=O)CC1 | inactive
6 | CCC1(O)CC2CN(CCc3c([nH]c4ccccc34)[C@@](C(=O)OC)(c3cc4c(cc3OC)N(C=O)C3[C@]45CCN4CC=C[C@@](CC)([C@@H](OC(C)=O)[C@]3(O)C(=O)OC)[C@H]45)C2)C1 (stereo not given in full) | 100 nM (active)
7 | NC1CCN(O)C1=O (stereo not given) | inactive
8 | O=c1ccn([C@@H]2O[C@H](COP(=O)(O)OP(=O)(O)O)[C@@H](O)[C@H]2O)c(=O)[nH]1 | inactive
9 | CCCn1c(=O)c2[nH]c(-c3ccc(S(=O)(=O)O)cc3)nc2n(CCC)c1=O | inactive
10 | CN1CCN(c2nc3cc(C(F)(F)F)ccc3n3cccc23)CC1 | 8910 nM (active)
11 | OCC1NCC(O)C(O)C1O (stereo not given) | inactive
12 | c1ccc2nc(C3=NCCN3)ccc2c1 | inactive
13 | NCC(O)(CS(=O)(=O)O)c1ccc(Cl)cc1 (stereo not given) | inactive
14 | CNC(=O)c1cc2c(cn1)[nH]c1ccccc12 | inactive
15 | CCCCCCCC/C=C\CCCCCCCC(=O)NCCc1ccc(O)c(O)c1 | 8910 nM (active)
16 | CCN(CC)CCOC(=O)c1cc(Cl)c(N)cc1OC | inactive
17 | N=C(N)c1ccccc1 | inactive
18 | CNc1cc(NS(=O)(=O)c2ccc(N)cc2)nc(NC)n1 | inactive
19 | Cc1cccc(C(=O)NCN2CCN(c3ccccc3C#N)CC2)c1 | inactive
20 | CCC1(O)CC2CN(CCc3c([nH]c4ccccc34)[C@@](C(=O)OC)(c3cc4c(cc3OC)N(C)C3[C@]45CCN4CC=C[C@@](CC)([C@@H](OC(C)=O)[C@]3(O)C(=O)OC)[C@H]45)C2)C1 (stereo not given in full) | 398 nM (active)

Row | Structure (SMILES) | Potency
21 | CC(=O)NNC(=O)N1Cc2ccccc2Oc2ccc(Cl)cc21 | inactive
22 | N[C@@H](CS(=O)O)C(=O)O | inactive
23 | Cn1cc(C(F)(F)F)nc1-c1ccc(OCC(O)CNCCOc2ccc(O)c(C(N)=O)c2)cc1 (stereo not given) | inactive
24 | CC(=O)O[C@H]1CC2(C)[C@@H](C[C@@H](O)[C@H]3[C@@]4(C)CC[C@@H](O)[C@@H](C)[C@@H]4CC[C@@]32C)C1=C(CCC=C(C)C)C(=O)O (stereo not given in full) | inactive
25 | CCN(c1nc(N)c(C(=O)N=C(N)N)nc1Cl)C(C)C | inactive
26 | Nn1nnc2ccccc21 | inactive
27 | COc1ccc2c(c1)CCC1C2CC[C@@]2(C)C1CC[C@@H]2NCCCCCCN1C(=O)C=CC1=O (stereo not given in full) | inactive
28 | O=[N+]([O-])c1cccc2c(Br)[nH]nc12 | inactive
29 | Cc1nc(N=Nc2ccc(C(=O)O)cc2)c(COP(=O)(O)O)c(C=O)c1O | inactive
30 | CN(C)C(=O)/N=N/C(=O)N(C)C | inactive
31 | CCC(=O)N1CCN(C(=O)c2ccccc2)CC1 | inactive
32 | O=c1oc(Cl)c(Cl)c2ccccc12 | inactive
33 | COc1ccc2c(c1)c(CC(=O)O)c(C)n2Cc1ccc(Cl)cc1 | inactive
34 | NCCS(=O)O | inactive
35 | Nc1ccc(-c2nc3ccc(-c4nc5ccc(N)cc5[nH]4)cc3[nH]2)cc1 | 1000 nM (active)
36 | C=C(C)C1CC=C(C(=O)O)CC1 (stereo not given) | inactive
37 | CC(C)NC[C@H](O)COc1ccc(CC(N)=O)cc1 | inactive
38 | [N-]=[N+]=Nc1ccc(C(=O)CSC[C@H](NC(=O)CC[C@H](N)C(=O)O)C(=O)NCC(=O)O)cc1 | inactive
39 | N=C(N)c1ccc(N)cc1 | inactive
40 | CCN1C(=O)C=CC1=O | inactive
